Assay results: PubChem BioAssay (Tox21)
Results filed as inconclusive are left out. Active and inactive are the calls of the source. Unless noted, calls follow the shape of the full dose curve.

Experiments:
[1] = Nuclear factor erythroid 2-related factor 2/antioxidant responsive element (Nrf2/ARE) small molecule agonists: qHTS cell viability counter screen in human keratinocytes (AID 1919968; active = well fitted curve in the direction sought with a large enough effect in the repeat runs; an effect the other way counts as inactive or inconclusive; also: nearly all actives have a fitted effect of over 55% in size; also: potency is read from the fitted curve at half-maximal effect)
In short: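 CellTiter-Fluor fluorescence, read 1 h after reagent, gave viability in the same wells as the ARE-luciferase assay. KeratinoSens cells (1,500/well) had 23 h compound exposure at 37 C/5% CO2 following 5 h plating.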

[2] = Nuclear factor erythroid 2-related factor 2/antioxidant responsive element (Nrf2/ARE) small molecule agonists: luciferase reporter gene qHTS assay in human keratinocytes (AID 1919969); also: nearly all actives have a fitted effect of over 35% in size; also: potency is read from the fitted curve at half-maximal effect
[3] = biological target: Gonadotropin-releasing hormone receptor (Homo sapiens) (UniProt P30968); experiment: Human gonadotropin-releasing hormone receptor (GnRHR) small molecule agonists, calcium flux assay in GnRHR-HEK293 cells (AID 1920063); also: nearly all actives have a fitted effect of over 35% in size
In short: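 Agonist mode: compounds at 15 concentrations, in triplicate, went onto calcium dye-loaded GnRHR-HEK293 cells. Intracellular calcium was then followed as 480/540 nm fluorescence at 1 s intervals over 3 min.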

[4] = biological target: KiSS-1 receptor (Homo sapiens) (UniProt Q969F8); experiment: Human kisspeptin (KISS1R) small molecule agonists, calcium flux assay in KISS1R-HEK293 cells (AID 1920064; active = well fitted curve in the direction sought with a large enough effect in the repeat runs; an effect the other way counts as inactive or inconclusive)
In short: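 Agonist mode: intracellular calcium rise tracked at 1 s intervals over 3 min (480/540 nm) immediately after compound addition to dye-loaded KISS1R-HEK293 stable cells. Each compound tested at 15 concentrations in triplicate.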

[5] = G protein-coupled receptor (GPCR) small molecule agonists, calcium flux assay: HEK293 wild type cell line counter screen (AID 1920065)
In short: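 Calcium flux counter screen: compound added in agonist mode at 15 concentrations in triplicate to dye-loaded parental HEK293 cells. Fluorescence (480/540) read kinetically for 3 min; ATP served as positive control.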

[6] = p53 small molecule agonists, cell-based qHTS assay with human liver microsomes (AID 1963577)
In short: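 Cells carrying a p53-responsive bla reporter were rested 5 h (37 C, 5% CO2) before compound transfer. Human liver microsomes plus NADPH, 0.5 mg/mL final apiece, supplied metabolism during the 16 h 37 C exposure.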

[7] = p53 small molecule agonists, cell-based qHTS assay with rat liver microsomes: qHTS cell viability counter screen (AID 1963580); also: nearly all actives have a fitted effect of over 45% in size; also: potency is read from the fitted curve at half-maximal effect
In short: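 Luminescent ATP readout (CellTiter-Glo, 30 min at room temperature) reports viability of p53RE-bla HCT-116 cells after 16 h at 37 C with test compounds under metabolic activation by rat liver microsomes and NADPH at 0.5 mg/mL final each.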

[8] = p53 small molecule agonists, cell-based qHTS assay (AID 1963582; active = well fitted activation curve with a large enough effect in the signal ratio in the repeat runs, not every such curve was filed as active; the % refers to the signal ratio)
In short: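 Read-out is beta-lactamase FRET fluorescence after 2 h at room temperature with LiveBLAzer B/G substrate. p53 response element-bla cells were treated 16 h at 37 C with compounds in DMSO, added 5 h after seeding.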

[9] = biological target: 5-hydroxytryptamine receptor 2A (Homo sapiens) (UniProt P28223); experiment: 5-hydroxytryptamine receptor 2A (HTR2A) small molecule antagonists, cell-based qHTS assay (AID 1963586); also: nearly all actives have a fitted effect of over 45% in size
In short: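 CHO cells stably expressing human HTR2A were plated for 18 h at 37 C, then loaded with calcium dye for 1 h. Compounds were preincubated 5 min at room temperature before DOI (4 nM solution) was added. Kinetic fluorescence was read for 3 min.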

[10] = biological target: 5-hydroxytryptamine receptor 2A (Homo sapiens) (UniProt P28223); experiment: 5-hydroxytryptamine receptor 2A (HTR2A) small molecule agonists, cell-based qHTS assay (AID 1963587); also: nearly all actives have a fitted effect of over 30% in size
In short: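 HTR2A-CHO cells, plated 18 h at 37 C/5% CO2, dye-loaded 1 h at 37 C; compounds in DMSO added by pin tool (agonist mode). Intracellular calcium flux read as kinetic fluorescence on FDSS over 2 min at 1 s intervals.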

[11] = cAMP Responsive Elements (CRE) small molecule agonists, cell-based qHTS assay (AID 1963590)
In short: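 Agonist mode: compound added to CRE-bla HEK 293T cells (2,000/well, 18 h after plating) for 3 h at 37 C/5% CO2. Reporter activity detected via FRET beta-lactamase substrate, 2 h room-temperature loading.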

[12] = biological target: Beta-2 adrenergic receptor (Homo sapiens) (UniProt P07550); experiment: Adrenergic beta2 receptor (ADRB2) small molecule antagonists, cell-based qHTS assay (AID 1963592); also: series mostly up to about 92 µM; nearly all actives have a fitted effect of over 50% in size
In short: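 Assay format: CHO-ADRB2 cells, 18-20hr seeding at 37C/5% CO2, then compound plus 1nM isoproterenol agonist mix for 0.5hr RT. Homogeneous time-resolved fluorescence cAMP detection after 1hr, expressed as 665/615 nm ratio.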

[13] = biological target: D(2) dopamine receptor (Homo sapiens) (UniProt P14416); experiment: Dopamine D2 receptor (DRD2) small molecule agonists, cell-based qHTS assay (AID 1963594); also: nearly all actives have a fitted effect of over 35% in size; also: potency is read from the fitted curve at half-maximal effect
In short: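 HEK293 cells stably expressing DRD2 were cultured 24 h at 37 C, then given Ro20-1724 (0.1 mM final) and compounds for 10 min at room temperature. NKH477 (200nM) was then added for 30 min. cAMP was read by HTRF.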

[14] = biological target: D(2) dopamine receptor (Homo sapiens) (UniProt P14416); experiment: Dopamine D2 receptor (DRD2) small molecule antagonists, cell-based qHTS assay (AID 1963595; active = well fitted inhibition curve with a large enough effect in the signal ratio in the repeat runs, with a control signal flat; the % refers to the signal ratio)
In short: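 HTRF cAMP read-out at 665 and 620 nm emission (340 nm excitation). Antagonist mode: compounds were tested against 12 nM quinpirole in DRD2-HEK293 cells, with 200 nM NKH477 raising cAMP and 0.1 mM Ro20-1724 blocking its breakdown.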

[15] = p53 small molecule agonists, cell-based qHTS assay with human liver microsomes: qHTS cell viability counter screen (AID 1963579); also: nearly all actives have a fitted effect of over 45% in size; also: potency is read from the fitted curve at half-maximal effect
In short: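 Seed p53RE-bla cells at 4,000 per well; incubate 5 h at 37 C; add compound, human liver microsomes and NADPH; incubate 16 h at 37 C; add CellTiter-Glo; after 30 min at room temperature, read luminescence.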

[16] = p53 small molecule agonists, cell-based qHTS assay: qHTS cell viability counter screen (AID 1963581); also: nearly all actives have a fitted effect of over 45% in size
In short: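 Counter screen read by CellTiter-Glo luminescence (ATP content, 30 min at room temperature), run in the same wells as the beta-lactamase reporter read. HCT-116 p53RE-bla cells saw compounds for 16 h at 37 C.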

[17] = biological target: Muscarinic acetylcholine receptor M1 (Homo sapiens) (UniProt P11229); experiment: Cholinergic receptor muscarinic 1 (CHRM1) small molecule agonists, cell-based qHTS assay (AID 1963589); also: nearly all actives have a fitted effect of over 35% in size
In short: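 Agonist-mode calcium-flux screen: compounds at 15 concentrations, three independent runs, were pin-transferred onto dye-loaded human CHRM1-CHO cells. Fluorescence was then recorded kinetically every second over minutes.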

[18] = biological target: Muscarinic acetylcholine receptor M1 (Homo sapiens) (UniProt P11229); experiment: Cholinergic receptor muscarinic 1 (CHRM1) small molecule antagonists, cell-based qHTS assay (AID 1963588); also: nearly all actives have a fitted effect of over 40% in size
In short: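 Compounds were tested at 15 concentrations in three independent runs. Dye-loaded CHRM1-CHO cells were exposed 5 min at room temperature before stimulation by acetylcholine added at 50nM. Intracellular calcium was read kinetically on FDSS for 3 min.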

[19] = cAMP Responsive Elements (CRE) small molecule antagonists, cell-based qHTS assay (AID 1963591; active = well fitted inhibition curve with a large enough effect in the signal ratio in the repeat runs, not every such curve was filed as active; the % refers to the signal ratio)
In short: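 Antagonist mode: compounds are added alongside the adenylyl cyclase activator NKH477 (0.25 uM final) to CRE-bla HEK293T cells for 3 h. LiveBLAzer FRET substrate, 2 h at room temperature, reports bla expression.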

[20] = p53 small molecule agonists, cell-based qHTS assay with rat liver microsomes (AID 1963578)
In short: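 Fluorescence from a beta-lactamase reporter under a p53 response element was measured after cells had been incubated 16 h at 37 C with test compound and rat liver microsomes plus NADPH (0.5 mg/mL final each).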

Measured: Potency

Sequence of D(2) dopamine receptor (Homo sapiens) (P14416 whole entry, looked up): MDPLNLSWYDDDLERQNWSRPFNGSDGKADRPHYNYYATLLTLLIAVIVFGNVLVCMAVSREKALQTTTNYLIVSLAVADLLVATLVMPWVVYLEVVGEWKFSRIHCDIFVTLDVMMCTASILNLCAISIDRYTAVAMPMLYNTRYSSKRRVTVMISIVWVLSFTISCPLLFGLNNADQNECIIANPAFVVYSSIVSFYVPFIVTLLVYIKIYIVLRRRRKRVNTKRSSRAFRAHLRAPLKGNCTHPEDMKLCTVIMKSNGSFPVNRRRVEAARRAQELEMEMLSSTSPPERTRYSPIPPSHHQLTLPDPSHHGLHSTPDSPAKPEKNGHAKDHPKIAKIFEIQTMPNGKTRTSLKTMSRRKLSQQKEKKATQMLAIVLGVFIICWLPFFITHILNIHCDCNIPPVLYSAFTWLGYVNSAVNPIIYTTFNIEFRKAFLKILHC
Sequence of KiSS-1 receptor (Homo sapiens) (Q969F8 whole entry, looked up): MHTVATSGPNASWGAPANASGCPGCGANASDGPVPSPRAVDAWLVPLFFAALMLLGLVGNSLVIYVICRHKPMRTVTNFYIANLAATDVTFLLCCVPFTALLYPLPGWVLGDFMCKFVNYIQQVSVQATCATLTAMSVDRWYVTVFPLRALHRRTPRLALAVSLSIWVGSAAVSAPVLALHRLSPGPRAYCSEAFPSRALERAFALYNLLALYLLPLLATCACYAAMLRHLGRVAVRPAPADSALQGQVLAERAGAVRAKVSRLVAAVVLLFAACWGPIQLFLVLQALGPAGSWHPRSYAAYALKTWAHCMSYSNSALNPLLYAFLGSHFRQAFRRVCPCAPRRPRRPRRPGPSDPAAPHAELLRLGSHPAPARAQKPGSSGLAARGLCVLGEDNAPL
Sequence of Muscarinic acetylcholine receptor M1 (Homo sapiens) (P11229 whole entry, looked up): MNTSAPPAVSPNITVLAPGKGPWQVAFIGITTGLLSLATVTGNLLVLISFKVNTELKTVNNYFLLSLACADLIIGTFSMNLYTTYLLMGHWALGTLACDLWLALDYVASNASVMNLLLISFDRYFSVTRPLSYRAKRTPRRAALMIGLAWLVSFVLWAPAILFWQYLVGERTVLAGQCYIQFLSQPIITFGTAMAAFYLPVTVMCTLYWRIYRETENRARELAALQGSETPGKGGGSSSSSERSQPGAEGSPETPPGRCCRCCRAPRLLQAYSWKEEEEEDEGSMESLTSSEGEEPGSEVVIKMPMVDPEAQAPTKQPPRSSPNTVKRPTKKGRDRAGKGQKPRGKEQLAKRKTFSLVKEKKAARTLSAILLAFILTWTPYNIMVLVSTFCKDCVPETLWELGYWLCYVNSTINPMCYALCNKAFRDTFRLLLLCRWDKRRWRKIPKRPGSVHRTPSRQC
Sequence of 5-hydroxytryptamine receptor 2A (Homo sapiens) (P28223 whole entry, looked up): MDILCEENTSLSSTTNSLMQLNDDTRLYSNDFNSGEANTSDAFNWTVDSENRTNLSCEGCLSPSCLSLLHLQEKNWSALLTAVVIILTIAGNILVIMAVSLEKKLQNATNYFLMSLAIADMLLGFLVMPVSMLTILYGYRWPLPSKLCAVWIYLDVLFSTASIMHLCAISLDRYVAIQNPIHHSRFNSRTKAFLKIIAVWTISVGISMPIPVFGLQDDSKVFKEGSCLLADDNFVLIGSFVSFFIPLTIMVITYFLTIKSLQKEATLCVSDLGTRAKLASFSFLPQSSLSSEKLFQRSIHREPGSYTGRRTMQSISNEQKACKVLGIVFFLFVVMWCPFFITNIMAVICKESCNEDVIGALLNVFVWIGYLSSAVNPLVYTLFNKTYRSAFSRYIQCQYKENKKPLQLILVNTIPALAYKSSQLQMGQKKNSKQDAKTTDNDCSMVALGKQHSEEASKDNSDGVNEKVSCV
Sequence of Beta-2 adrenergic receptor (Homo sapiens) (P07550 whole entry, looked up): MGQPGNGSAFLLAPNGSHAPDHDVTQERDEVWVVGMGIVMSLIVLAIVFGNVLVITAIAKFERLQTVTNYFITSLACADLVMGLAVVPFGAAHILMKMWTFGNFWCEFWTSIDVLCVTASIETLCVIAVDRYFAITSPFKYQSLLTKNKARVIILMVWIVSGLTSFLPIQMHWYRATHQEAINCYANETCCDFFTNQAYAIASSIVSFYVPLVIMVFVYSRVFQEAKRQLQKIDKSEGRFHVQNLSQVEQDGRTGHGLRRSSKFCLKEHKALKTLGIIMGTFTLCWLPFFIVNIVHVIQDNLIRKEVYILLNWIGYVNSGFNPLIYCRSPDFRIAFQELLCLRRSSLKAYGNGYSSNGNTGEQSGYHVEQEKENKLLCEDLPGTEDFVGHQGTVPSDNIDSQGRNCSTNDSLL
Sequence of Gonadotropin-releasing hormone receptor (Homo sapiens) (P30968 whole entry, looked up): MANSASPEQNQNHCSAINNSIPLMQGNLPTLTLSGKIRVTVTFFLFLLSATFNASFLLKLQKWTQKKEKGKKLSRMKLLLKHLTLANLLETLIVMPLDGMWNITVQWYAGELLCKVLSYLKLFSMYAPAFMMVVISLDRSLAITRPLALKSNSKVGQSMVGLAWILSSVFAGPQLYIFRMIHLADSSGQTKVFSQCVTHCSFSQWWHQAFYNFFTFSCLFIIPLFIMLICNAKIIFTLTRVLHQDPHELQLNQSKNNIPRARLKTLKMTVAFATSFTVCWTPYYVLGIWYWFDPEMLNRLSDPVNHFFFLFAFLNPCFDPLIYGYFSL

CCC(CC)(CNC(=O)CCCO)c1cccc(OC)c1
not listed: [15] | [16] | [17] | [18] | [19] | [20]
inactive: all other assays above

S=C=Nc1cccc2ccccc12
active: [1] 27 µM | [2] 15.2 µM
not listed: [9] | [10] | [17] | [18] | [19] | [20]
inactive: all other assays above

C#CC1(O)CCCCC1
not listed: [15] | [18] | [19] | [20]
inactive: all other assays above

C=CC[C@]1(O)CC[C@H]2[C@@H]3CCC4=CC(=O)CCC4=C3C=C[C@@]21C
not listed: [11] | [14] | [16] | [19] | [20]
inactive: all other assays above

O=C1CN2CCOC2(c2ccccc2Cl)c2cc(Cl)ccc2N1 (stereo not given)
not listed: [10] | [14] | [16] | [20]
inactive: all other assays above

Oc1cc(Cl)c(Cl)c(Cl)c1Cl
inactive: [3] | [4] | [5] | [6] | [9] | [17] | [14]
active: [1] 53.2 µM | [2] 53.2 µM | [15] 17.8 µM | [7] 17.8 µM

CC(C)[C@H](C(=O)O[C@H](C#N)c1cccc(Oc2ccccc2)c1)c1ccc(Cl)cc1
not listed: [8] | [11] | [17] | [19] | [20]
inactive: all other assays above

ClC(Cl)C(Cl)Cl
not listed: [14] | [15] | [20]
inactive: all other assays above

CCCCCCCC(=O)Cl
active: [13] 0.0017 µM
not listed: [8] | [11] | [19] | [20]
inactive: all other assays above

CN1C2CCC(C)(C)C1CC(OC(=O)C(O)(c1cccs1)c1cccs1)C2 (stereo not given)
not listed: [6] | [13] | [17] | [18]
inactive: all other assays above

Clc1ccc(C2(Cn3cncn3)CC(Br)CO2)c(Cl)c1 (stereo not given)
not listed: [9] | [10] | [11] | [14] | [20]
inactive: all other assays above

CCOP(=O)(OCC)Oc1cc(C)nc(C(C)C)n1
not listed: [6] | [19] | [20]
inactive: all other assays above

Oc1ccc2c3c1O[C@H]1[C@@H](O)C=C[C@H]4[C@@H](C2)NCC[C@@]341
not listed: [6] | [15]
inactive: all other assays above
